These results are taken from PubChem BioAssay AID651602 (The Scripps Research Institute Molecular Screening Center, 2012).

Hit rate of the full screen: of about 360,000 compounds, about 950 (0.26%) were called active. The sample holds actives, similar compounds and a random draw of the others, so the mix is not that of the screen. Unmarked numbers belong to inactive results. Cut-off read from the data, not from the text of the source: active = inhibition above about 11%; inactive = the rest.

The nature of this experiment: growth loss of phage-infected E. coli, primary screen, RecBCD inhibitor project, absorbance, with phage, HTS (AID 651602). Conditions: at 11.9 µM, stronger effect = higher value.
Regarding `O=C(Nc1ccc(F)cc1)C1CCN(C(=O)c2ccc([N+](=O)[O-])cc2)CC1`, the inhibition – broadly, the change of the read-out against control, counted positive when it falls – is 1.84%.

As for `Oc1c(CN2CCN(c3ccc(F)cc3)CC2)cc(Cl)c2cccnc12`, the inhibition is 13% (active).

With `O=[N+]([O-])c1cc([N+](=O)[O-])c2cccnc2c1O`, the inhibition is -2.95%.

On to `COc1cccc(CC(=O)N2CCN(C(=O)C(=O)c3cccc(C(F)(F)F)c3)CC2)c1`, for which the inhibition is 0.39%.

In the case of `Nc1nc2c(ncn2[C@@H]2O[C@H](C(=O)N[C@@H](Cc3ccccc3)C(=O)NCc3ccccc3)[C@@H](O)[C@H]2O)c(=O)[nH]1`, the inhibition was 3.17%.

Regarding `CCc1c(-c2ccccc2OC)ncn1CCc1ccccc1OC`, the inhibition was 0.54%.

Turning to `COC(=O)[C@]12C[C@H](CC(=O)NCc3ccc(OC)c(OC)c3)C(=O)N(Cc3ccccc3)C1=C[C@H](C(C)C)O[C@@H]2C1CC1`, the inhibition is 0.85%.

Consider `CCN(CC)S(=O)(=O)c1ccc(N2CCCC2)c(NC(=O)c2ccc([N+](=O)[O-])o2)c1`, for which the inhibition is 0.78%.

Consider `COc1cccc(C(O)c2ncc(-c3ccc4ccccc4c3)[nH]2)c1` (centres undefined), for which the inhibition is 12.1% (active).

Regarding `COc1ccc(CNS(=O)(=O)c2cc(Br)ccc2Br)cc1`, the inhibition was 0.71%.

As to `COC(=O)C1=C(C)N(Cc2cccc(C(F)(F)F)c2)C(=NCc2cccc(C(F)(F)F)c2)NC1c1ccccc1C(F)(F)F` (centres undefined), the inhibition was 9.37%.

`CC1(C)OC(=O)C2=C(CC(CCc3ccccc3)OC2c2ccc(Cl)cc2)O1` (centres undefined): the inhibition was 0.56%.

Regarding `CCN1C(=O)N[C@@H]2C[C@H](C(=O)N3CCCC3)[C@H](C)[C@H](c3ccccc3)C[C@@H]21`, the inhibition was 4.26%.

For the compound `CC(NC(=S)Nc1ccccc1)C1COc2ccccc2O1` (centres undefined), the inhibition was 4.25%.

For the compound `CC1(C(=O)NS(=O)(=O)c2ccccc2)CCN1C(=O)Cc1ccc(-c2ccccc2)cc1` (centres undefined), the inhibition was -0.69%.

`Cc1cccc(C)c1NC(=O)CN1CCN(c2ccc(F)cc2)CC1`: the inhibition was 2.55%.

Take `Cc1cccc(-c2cnc(C(O)c3ccc4ccccc4c3)[nH]2)c1` (centres undefined): the inhibition is 2.34%.

Regarding `COC(=O)C1=C(C)N(Cc2ccccc2C(F)(F)F)C(=NCc2ccc(C(F)(F)F)cc2)NC1c1ccc(F)cc1` (centres undefined), the inhibition was 7.76%.

`Cc1cc2c(nc1C)CCCN2C`: the inhibition was 1.32%.

As for `O=C(c1ccccn1)c1ncc(C(F)(F)F)cc1Cl`, the inhibition was 2.12%.

With `CC(=O)c1ccc(S(=O)(=O)NCC2CCN(C(=O)C(=O)c3cccs3)CC2)cc1`, the inhibition is 2.71%.

For `COc1c(N2CCN(C(=S)Nc3ccccc3F)C(C)C2)c(F)cc2c(=O)c(C(=O)O)cn(C3CC3)c12` (centres undefined), the inhibition is 99.2% (active).

For `Cn1ccc(=Nc2ccc(NC(=O)c3ccc(N=c4ccn(C)c5ccc([N+](=O)[O-])cc45)cc3)cc2)cc1`, the inhibition was 70.7% (active).

On to `O=C(CC(O)(C(F)(F)F)C(F)(F)F)Nc1ccc(Cl)c(Cl)c1`, for which the inhibition was 15.6% (active).

In the case of `O=C(N[C@H](Cc1ccccc1)C(=O)N1CCCN(Cc2cccs2)CC1)[C@H]1O[C@@H](n2ccc(=O)[nH]c2=O)[C@H](O)[C@@H]1O`, the inhibition is 3.33%.

For `OC(c1ccc(Cl)cc1)c1ncc(-c2ccc(Cl)cc2)[nH]1` (centres undefined), the inhibition was 7.68%.

Consider `CN(O)C(=S)c1ccccc1`, for which the inhibition is 28.3% (active).

Consider `CCOC(=O)NN1C(=O)c2ccccc2NC1c1cccc(O)c1` (centres undefined), for which the inhibition is 2.82%.

In the case of `NC(=S)NN=Cc1ccc(OC(=O)COc2cc(Cl)c(Cl)cc2Cl)cn1`, the inhibition was 11.6% (active).

Regarding `CC(=O)C1=C(C)N(Cc2ccc(Cl)cc2)C(=S)NC1c1ccc(F)cc1` (centres undefined), the inhibition was 2.81%.

Regarding `C=CCN=C1NC(c2cccc(C(F)(F)F)c2)C(C(=O)OC)=C(C)N1C` (centres undefined), the inhibition was 2.4%.

Take `CC(c1cccnc1)N(CCN(C)C)C(=O)Nc1ccc(Cl)c(Cl)c1` (centres undefined): the inhibition is 1.6%.

Consider `CC1CN(C(=S)Nc2ccccc2F)CC(C)O1` (centres undefined), for which the inhibition is 2.38%.

Turning to `O=C(NN=Cc1ccco1)C(=O)Nc1ccc(Cl)c([N+](=O)[O-])c1`, the inhibition is 1.23%.

Consider `O=C(COc1cc(Cl)c(Cl)cc1Cl)NCCc1ccccn1`, for which the inhibition was -0.15%.

For `O=S1(=O)c2c(cccc2N2CCCC2)O[C@H](COCc2ccccc2)CN1C1CC1`, the inhibition was 2.78%.

Take `COCCNC(=S)N(CCc1c(C)[nH]c2ccc(C)cc12)Cc1cccnc1`: the inhibition was 2.3%.

Turning to `Nc1ccn([C@@H]2O[C@H](C(=O)N[C@H]3CCCCNC3=O)[C@@H](O)[C@H]2O)c(=O)n1`, the inhibition was 1.72%.

`COC(=O)C1=C(C)N(Cc2ccc(C(F)(F)F)cc2)C(=NCc2ccc(C(F)(F)F)cc2)NC1c1cccc(Cl)c1` (centres undefined): the inhibition was 1.58%.

With `O=C1NC(=Nc2ccc(Cl)cc2)SC1Cc1cccc(Cl)c1Cl` (centres undefined), the inhibition is 3.76%.

Turning to `CC(C)Oc1ccc(/C=N/NC(=O)c2nnn(-c3nonc3N)c2CN(C)C2CCCCC2)cc1`, the inhibition was 2.44%.

In the case of `Cc1ccc(N)cc1CN1CCN(c2ncc(Cc3ccccc3)cn2)CC1`, the inhibition is 1.25%.

In the case of `CCc1ccc(C2=CC(=O)CC(C)(C)C2=O)cc1`, the inhibition is 1.83%.

Turning to `COC(=O)Cc1nnn2c1[C@H](C)[C@H](c1ccccc1Br)OCC2`, the inhibition was -1.01%.

Turning to `COc1cccc(CNC(=O)c2nnn(CC(=O)Nc3cc(Cl)ccc3C)c2N)c1`, the inhibition was -1.55%.

Turning to `Nc1ncnc2c1ncn2[C@@H]1O[C@H](C(=O)N[C@@H](CCc2ccccc2)C(=O)NCC(=O)N2CCOCC2)[C@@H](O)[C@H]1O`, the inhibition was 2.03%.

For `CCOc1ccccc1C(=O)N1CCC[C@@H]1C(=O)N1CCC[C@H]1C(=O)NCc1ccccc1`, the inhibition is 2.4%.

With `C=CC1=C(C(=O)O)N2C(=O)[C@@H](NC(=O)/C(=N\OCC(=O)O)c3csc(N)n3)[C@H]2SC1`, the inhibition was 99.8% (active).

`CC1=C(C/C=C(\C)CCCC(C)CCCC(C)CCCC(C)C)C(=O)c2ccccc2C1=O` (centres undefined): the inhibition is 99.2% (active).
